Hits are enriched below; roughly 12% of the tested compounds scored in any of these assays.
G9a block: blocks human histone lysine methyltransferase G9a. 350,000 tested, 8.8% active. Q96KQ7. G9a H3K9 monomethylation, AlphaScreen, 2 h. Potency, µM (doses to about 102 µM), most hits filed as inhibitors; note: nearly all actives have a fitted effect of over 75% in size
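Readings reflect AlphaScreen signal from monomethyl-H3K9 antibody detection. HMT at 20 nM; substrate b-H3K9 500 nM; cofactor SAM 20 uM; 2 h RT reaction; compounds tested as titrations in qHTS with 15 min preincubation.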
JMJD2A Tudor: inhibitors of human JMJD2A Tudor domain | AID 504339 | 390,000 tested, 4.4% active | O75164 | AlphaScreen JMJD2A-Tudor / H3K4me3 peptide binding | Potency, µM (series often up to 114 µM), actives largely listed as inhibitors; note: nearly all actives have a fitted effect of over 50% in size
Target sequence (O75164 whole entry, looked up, the tested form may be a part): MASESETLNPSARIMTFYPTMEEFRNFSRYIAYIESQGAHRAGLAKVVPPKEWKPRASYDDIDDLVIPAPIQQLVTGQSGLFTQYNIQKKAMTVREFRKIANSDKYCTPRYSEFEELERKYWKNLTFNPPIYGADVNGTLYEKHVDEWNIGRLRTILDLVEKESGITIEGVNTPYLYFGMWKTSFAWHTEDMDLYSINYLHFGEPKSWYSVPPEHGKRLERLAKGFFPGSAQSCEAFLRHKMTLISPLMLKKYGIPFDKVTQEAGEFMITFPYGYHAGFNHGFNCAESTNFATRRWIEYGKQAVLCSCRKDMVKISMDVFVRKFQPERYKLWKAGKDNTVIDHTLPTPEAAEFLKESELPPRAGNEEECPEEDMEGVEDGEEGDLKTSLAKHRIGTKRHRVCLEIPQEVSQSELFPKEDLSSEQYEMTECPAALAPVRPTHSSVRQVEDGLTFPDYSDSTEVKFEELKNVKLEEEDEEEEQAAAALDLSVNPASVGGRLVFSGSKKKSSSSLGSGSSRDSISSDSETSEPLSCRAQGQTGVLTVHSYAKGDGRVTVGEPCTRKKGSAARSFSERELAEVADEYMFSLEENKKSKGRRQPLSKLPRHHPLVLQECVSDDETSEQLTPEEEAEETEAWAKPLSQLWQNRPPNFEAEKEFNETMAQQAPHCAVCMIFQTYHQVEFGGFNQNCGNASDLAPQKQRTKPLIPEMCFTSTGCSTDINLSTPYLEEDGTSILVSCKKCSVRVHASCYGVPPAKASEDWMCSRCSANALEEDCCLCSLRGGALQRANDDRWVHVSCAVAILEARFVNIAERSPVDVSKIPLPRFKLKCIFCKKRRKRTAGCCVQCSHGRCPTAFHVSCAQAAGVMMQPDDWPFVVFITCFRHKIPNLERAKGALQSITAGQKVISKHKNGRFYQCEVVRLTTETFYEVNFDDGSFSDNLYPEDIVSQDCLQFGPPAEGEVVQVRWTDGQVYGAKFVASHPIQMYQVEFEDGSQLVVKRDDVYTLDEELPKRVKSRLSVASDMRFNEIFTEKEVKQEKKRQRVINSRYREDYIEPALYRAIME
PLK1 PBD block: blocks phosphopeptide binding to human PLK1 polo-box domain; Plk1 PBD binding of FITC phosphopeptide, fluorescence polarization; Potency, µM, hits mostly inhibitors; 360,000 tested, 2.8% active; AID 720504; note: series mostly up to about 57 µM; nearly all actives have a fitted effect of over 65% in size
PI5P4Ka inh: blocks human PI5P4K alpha kinase activity; PI5P4Kalpha enzyme, ADP-Glo luminescence, 60 min; hits give low values; P48426; max response, %; 330,000 tested, 1.2% active; active = max response of -50% or lower; inconclusive = between -30% and -50%; inactive = -30% or higher; note: value at the top dose of about 77 µM
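PI5P4Kalpha ADP-Glo assay; 5 microM ATP final; 60 min RT reaction; HEPES pH 7.4/EGTA/CHAPS, 5% DMSO; controls lacking substrate or enzyme; luminescent end-point.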
HP1b chromo inh: blocks HP1-beta chromodomain binding to methylated histone tails; AID 540317; AlphaScreen HP1-beta / biotin-H3K9me3 peptide binding; P83916; 390,000 tested, 0.56% active; Potency, µM (top dose mostly 114 µM), usual class: inhibitors; note: nearly all actives have a fitted effect of over 70% in size
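Compound inhibition of the preformed complex between 50 nM HP1-beta and 50 nM biotinylated H3K9me3 peptide was read by AlphaScreen. Buffer was PBS pH 7.4 with 0.01% Tween-20. Incubations ran 30 min at room temperature, with 10 ug/mL donor/acceptor beads.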
BAZ2B inh: inhibitors of human BAZ2B bromodomain | Potency, µM (top dose mostly 114 µM), most hits filed as inhibitors | AlphaScreen BAZ2B-H3K14Ac peptide displacement | 360,000 tested, 4.4% active | Q9UIF8 | AID 504333; note: nearly all actives have a fitted effect of over 60% in size
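AlphaScreen luminescence quantifies BAZ2B engagement of H3K14Ac peptide; the protein and biotinylated peptide are both at 50 nM final, buffer PBS pH 7.4 with 0.01% Tween-20, all steps at room temperature.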
Each line names hits and unclear results; the compound was inactive in the other large screens. Unless noted, calls come from the whole dose curve; as a rule, active = well fitted curve in the direction sought with a large enough effect; inconclusive = small, poorly fitted or top-dose-only effect, or another doubt; inactive = no such curve, though single readings can be large; an effect the other way counts as inactive or inconclusive.

CCOc1ccc(C2NC(=O)c3sc(=S)n(-c4ccccc4)c3N2)cc1 (stereo not drawn)	G9a block 31.6µM, PLK1 PBD block inconclusive, BAZ2B inh inconclusive
O=c1cc2oc3cc(O)c(O)cc3c(-c3ccccc3O)c-2cc1O	G9a block 16µM, JMJD2A Tudor 4µM, PLK1 PBD block 24µM, PI5P4Ka inh -88, HP1b chromo inh 14µM, BAZ2B inh 7.9µM
O=C(CCC(=O)NCCO)NCCO	none
Cc1ccc(-n2c(N)c(C(=O)N3CCOCC3)sc2=S)cc1	G9a block inconclusive, JMJD2A Tudor inconclusive, PLK1 PBD block 15µM (no result: PI5P4Ka inh)
COc1ccc(C(=O)Nc2ccc(S(=O)(=O)Nc3nccc(C)n3)cc2)cc1[N+](=O)[O-]	none (no result: G9a block)
COc1ccc2[nH]c(C)c(CCN(Cc3cccs3)C(=S)Nc3cccc(F)c3)c2c1	G9a block inconclusive, JMJD2A Tudor inconclusive, BAZ2B inh inconclusive
CCCCn1c(N)c(N(CC)C(=O)CSCc2ccc(C)cc2)c(=O)[nH]c1=O	none (no result: G9a block)
Cc1cccc(OC(C)C(=O)Nc2ccc(N3CCCCC3)cc2)c1 (stereo not drawn)	G9a block 22µM, JMJD2A Tudor inconclusive, BAZ2B inh inconclusive
O=C(CCCN1C(=O)/C(=C/c2ccco2)SC1=S)Nc1cccc(C(=O)O)c1	JMJD2A Tudor inconclusive, PI5P4Ka inh -60, HP1b chromo inh inconclusive, BAZ2B inh 45µM (no result: G9a block)
CCC1CCCCN1C(=O)c1ccc2nc(Cc3ccc(OC)cc3)oc2c1 (stereo not drawn)	none
CCCCn1c(N)c(N(CCC(C)C)C(=O)C2CCCC2)c(=O)[nH]c1=O	G9a block 20µM
Cc1ccc(NS(=O)(=O)c2ccc(Br)s2)nc1	G9a block 40µM
CCOC(=O)C1(C)/C(=N/Nc2ccccc2Cl)C(=O)C(=O)N1c1ccccc1 (stereo not drawn)	G9a block 3.55µM, JMJD2A Tudor 39.8µM, PLK1 PBD block inconclusive, HP1b chromo inh inconclusive, BAZ2B inh 50.1µM (no result: PI5P4Ka inh)
CC(C)N(C(=O)Cn1cc(SCC(=O)Nc2ccccc2F)c2ccccc21)C(C)C	none (no result: PLK1 PBD block, PI5P4Ka inh)
N#Cc1nc(COc2ccc(F)cc2)oc1NCCN1CCOCC1	G9a block 79.4µM, BAZ2B inh inconclusive
Cc1cc(C(=O)OCC(=O)NC2CCCCC2)c(C)o1	BAZ2B inh inconclusive
Cc1nc(SCC(=O)Nc2cc(C(N)=O)cc(C(N)=O)c2)c2c(C)c(C)sc2n1	G9a block 45µM, JMJD2A Tudor inconclusive, PLK1 PBD block inconclusive, BAZ2B inh inconclusive
Cc1nc2ccc(NC(=O)/C=C/C(=O)O)cc2nc1C	none
Cc1ccc(CN(C)C(=O)COC(=O)CSc2ccc([N+](=O)[O-])cc2)cc1	G9a block inconclusive, PLK1 PBD block 13.4µM, HP1b chromo inh inconclusive
O=C(O)/C=C\C(=O)Nc1cccc(NC(=O)c2ccccc2)c1	BAZ2B inh inconclusive (no result: G9a block)
COc1cccc(Cn2c(C)c(CNCc3ccccc3Cl)c(C(=O)O)c2C)c1	none (no result: PLK1 PBD block, PI5P4Ka inh)
COc1ccc(Cc2nnc(NC(=O)c3c(-c4ccccc4)noc3C)s2)cc1OC	G9a block 40µM (no result: JMJD2A Tudor, PLK1 PBD block, PI5P4Ka inh, HP1b chromo inh)
Cc1ccc(CNc2nc(-c3ccco3)nn2S(C)(=O)=O)cc1	none (no result: PLK1 PBD block, PI5P4Ka inh)
COc1ccc(-c2ncccc2OC(=O)C23CC4CC(CC(C4)C2)C3)cc1	G9a block 25µM, BAZ2B inh inconclusive
Cc1nc(SCC(=O)NC(=O)NCCC(C)C)c2c(-c3cccs3)csc2n1	none
O=c1c2ccccc2c(C=NCc2ccccn2)c(O)n1-c1ccccc1Cl	G9a block inconclusive, JMJD2A Tudor inconclusive, BAZ2B inh inconclusive
Cc1cccc(C(=O)NC(=S)NNC(=O)c2ccc(Cl)cc2)c1	G9a block 39.8µM
CCCn1c(=NC(=O)CS(=O)(=O)c2ccccc2)sc2cc(S(C)(=O)=O)ccc21	none
CC(=O)Nc1sc2c(c1C(c1ccc(Cl)cc1)N1CCOCC1)CCCC2 (stereo not drawn)	G9a block 44.7µM, JMJD2A Tudor inconclusive, HP1b chromo inh inconclusive, BAZ2B inh inconclusive
Cc1cccc(C)c1OCC(=O)N/N=C/C=C/c1ccco1	G9a block 31.6µM
CCc1ccc(Nc2n[n+](-c3ccccc3)c(-c3ccc(SC)cc3)s2)cc1	G9a block 45µM, JMJD2A Tudor inconclusive, PLK1 PBD block inconclusive, BAZ2B inh inconclusive
CC(=O)Nc1ccc(S(=O)(=O)NC2=C(N3CCN(c4ccc(F)cc4)CC3)C(=O)c3ccccc3C2=O)cc1	G9a block 2.82µM, JMJD2A Tudor 22.4µM, HP1b chromo inh 25.1µM, BAZ2B inh 22.4µM
CCOc1ccc(NCc2cccn2-c2nnc(N3CCC(C(=O)NCCc4ccc(OC)c(OC)c4)CC3)s2)cc1	G9a block inconclusive, JMJD2A Tudor inconclusive, BAZ2B inh inconclusive (no result: PLK1 PBD block, PI5P4Ka inh)
O=C(Cc1cccs1)NCCS(=O)(=O)N1CCN(c2cccc(Cl)c2)CC1	none
C=CC[C@@H](CC(=O)N(CCO)Cc1ccccc1)C(=O)NC[C@H](OC(=O)[C@@H](CC=C)Cc1ccc(F)cc1)c1ccccc1	none (no result: G9a block, BAZ2B inh)
COc1cccc(C(=O)NCCS(=O)(=O)NCc2ccc3c(c2)OCO3)c1	G9a block 39.8µM
CCOC(=O)c1c(-c2ccc(C)cc2)csc1NC(=O)c1nc(SCC)ncc1Cl	none (no result: PLK1 PBD block, PI5P4Ka inh)
Cc1cccc(C(=O)Nc2sc3c(c2C(=O)O)CCCC3)c1	G9a block inconclusive, JMJD2A Tudor inconclusive, HP1b chromo inh inconclusive
CCOc1ccc(-n2c(=S)sc3c(=O)n(-c4ccccc4)c(SC)nc32)cc1	none
O=C1Nc2ccccc2Nc2ccccc21	G9a block 14µM, JMJD2A Tudor 50µM, BAZ2B inh inconclusive
CCn1c(C)cc(O)c(C(=O)Nc2cccc(Cl)c2)c1=O	none
CC1CCN(S(=O)(=O)c2ccc3c(c2)N(CC(=O)NCc2cccnc2)C(=O)CS3)CC1	JMJD2A Tudor inconclusive, PLK1 PBD block 26.7µM
CC(Oc1ccccc1)C(=O)Nc1cc(Cl)ccc1-n1cncn1 (stereo not drawn)	G9a block 45µM
CCN1CCCc2cc(CN(CCN3CCOCC3)C(=S)Nc3cccc(Cl)c3)ccc21	G9a block inconclusive, JMJD2A Tudor 11.2µM, HP1b chromo inh inconclusive, BAZ2B inh 7.08µM
C[C@@H]1CCCCO[C@@H](CN(C)C(=O)Cc2ccccc2)[C@@H](C)CN([C@H](C)CO)C(=O)c2cc(NC(=O)C3CCCCC3)ccc2O1	none (no result: G9a block, JMJD2A Tudor, HP1b chromo inh, BAZ2B inh)
CN1CCN(C(=O)c2ccc(NS(=O)(=O)c3cccc([N+](=O)[O-])c3)cc2)CC1	G9a block 45µM
COc1cc(-c2csc(NC3CCCCC3)n2)cc(OC)c1OC	G9a block 25.1µM, JMJD2A Tudor inconclusive, BAZ2B inh inconclusive
CC(C)CC(=O)NC(=S)NNC(=O)c1ccc([N+](=O)[O-])cc1	G9a block 20µM, JMJD2A Tudor inconclusive
Cc1cccc2c(=O)cc(C(F)(F)F)[nH]c12	none (no result: G9a block)
CC1CN(C(=O)c2ccccc2OCc2ccc(Cl)cc2Cl)CC(C)O1 (stereo not drawn)	none
O=C(CCN1C(=O)/C(=C/c2ccccc2)SC1=S)NCCCN1CCOCC1	none
CCc1nc2ccc(C(=O)NC3CCN(Cc4ccccc4)CC3)cn2c1N(C)Cc1ccc(N(C)C)cc1	none (no result: G9a block, JMJD2A Tudor, HP1b chromo inh, BAZ2B inh)
Cc1ccc(NC(=O)Cn2c(=O)n(Cc3ccccc3)c(=O)c3c2c2cc(C)ccc2n3C)cc1	none (no result: PLK1 PBD block, PI5P4Ka inh)
